This note sets out measurements from PubChem BioAssay (Tox21).

A short description of experiment [1]: qHTS assay to identify small molecule agonists of the hypoxia (HIF-1) signaling pathway - cell viability counter screen (AID 1224844; calls by dose curve; further: nearly all actives have a fitted effect of over 50% in size). The method, boiled down: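 In this counter screen, HRE-bla ME-180 cell viability after 17 hrs of compound exposure at 37C was read by CellTiter-Glo luminescence, multiplexed with the beta-lactamase reporter measurement.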
(Quantitative high-throughput screening tests each substance at several concentrations.)

Experiment [2] in a line: qHTS assay to identify small molecule agonists of H2AX (AID 1224845; active means well fitted activation curve with a large enough effect in the signal ratio in the repeat runs, not every such curve was filed as active; the % refers to the signal ratio). The method, boiled down:
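Phospho-H2AX Ser139 measured by HTRF (ex 320 nm; em 665 and 620 nm) after 24 hr antibody incubation. Compounds, 15 concentrations, 0.76% DMSO, were applied to CHO-K1 cells for 3hr at 37C before lysis.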

A short description of experiment [3]: qHTS assay to identify small molecule agonists of the hypoxia (HIF-1) signaling pathway (AID 1224846; active means well fitted activation curve with a large enough effect in the signal ratio in the repeat runs, not every such curve was filed as active; the % refers to the signal ratio). In a few lines: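 ME-180 HRE-bla reporter cells; compounds in DMSO, 17 h at 37C; read-out beta-lactamase via CCF4-AM FRET.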
Experiment [4] is described as follows: qHTS assay to identify small molecule agonists of H2AX - cell viability counter screen (AID 1224847; calls by dose curve; further: top concentration of the series differs between compounds; nearly all actives have a fitted effect of over 30% in size). In a few lines: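 Wild-type CHO-K1 cells (10% FBS medium) were plated overnight at 37C, exposed to compounds at 15 concentrations for 3 hr at 37C (0.76% DMSO final), and viability was read as CellTiter-Glo luminescence after 30 min at room temperature.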
Experiment [5] is described as follows: qHTS RealTime-Glo MT Cell Viability Assay in HepG2 cells - 24 hour (AID 1224867). Further: nearly all actives have a fitted effect of over 50% in size. In a few lines: (§1)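 Cell number in HepG2 cultures estimated from NanoLuc luminescence generated by metabolic reduction of a prosubstrate by living cells. The homogeneous, nonlytic format allowed repeated reads at 0, 8, 16, 24, 32 and 40 h of compound exposure.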
Experiment [6] can be described thus: qHTS RealTime-Glo MT Cell Viability Assay in HEK293 cells - 32 hour (AID 1224868). Further: nearly all actives have a fitted effect of over 50% in size. Further: potency means the concentration at half of the fitted maximal effect. In a few lines: (§2)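 Homogeneous bioluminescent viability format in HEK293 cells (600 cells/well). Following 5 h at 37 C/5% CO2, 23 nL compound was pintooled; the signal was measured repeatedly during 40 h incubation.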
A short description of experiment [7]: A CellTox Green Cytotoxicity Assay to monitor cytotoxicity in HEK293 cells - 0 hour (AID 1224869). Further: nearly all actives have a fitted effect of over 50% in size. In a few lines: (§3)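 Real-time, in one plate: 600 HEK293 cells/well with dead-cell DNA dye, pinned compound after 5 h, 37 C incubation over 40 h; viable cells give no appreciable fluorescence.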
Experiment [8] can be described thus: qHTS RealTime-Glo MT Cell Viability Assay in HepG2 cells - 40 hour (AID 1224870). Further: nearly all actives have a fitted effect of over 50% in size. The method, boiled down: (§4)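 Real-time viability: cells seeded at 600 per well together with NanoLuc and cell-permeant prosubstrate, compounds added after 5 h incubation. Luminescence tracked at 0, 8, 16, 24, 32 and 40 h of exposure.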
Experiment [9] in a line: A CellTox Green Cytotoxicity Assay to monitor cytotoxicity in HEK293 cells - 40 hour (AID 1224871). Further: nearly all actives have a fitted effect of over 45% in size. Further: potency means the concentration at half of the fitted maximal effect. In a few lines:
as §3

The nature of experiment [10]: qHTS RealTime-Glo MT Cell Viability Assay in HEK293 cells - 16 hour (AID 1224872). In a few lines:
as §2

A short description of experiment [11]: qHTS RealTime-Glo MT Cell Viability Assay in HepG2 cells - 8 hour (AID 1224873). Further: nearly all actives have a fitted effect of over 55% in size. The method, boiled down: as §4
A short description of experiment [12]: qHTS RealTime-Glo MT Cell Viability Assay in HEK293 cells - 40 hour (AID 1224874). Further: nearly all actives have a fitted effect of over 50% in size. Further: potency means the concentration at half of the fitted maximal effect. As to conditions: RealTime-Glo luminescence; max response: stronger effect = lower value. In a few lines:
(§5)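 Kinetic, non-lysing viability readout. Seed HEK293 (600/well) with reagent, incubate 5 h at 37 C/5% CO2, pin 23 nL compound in DMSO, incubate at 37 C, read luminescence at 0, 8, 16, 24, 32, 40 h.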

A short description of experiment [13]: qHTS RealTime-Glo MT Cell Viability Assay in HepG2 cells - 32 hour (AID 1224877). Further: nearly all actives have a fitted effect of over 55% in size. The method, boiled down:
as §1

The nature of experiment [14]: A CellTox Green Cytotoxicity Assay to monitor cytotoxicity in HepG2 cells - 24 hour (AID 1224878). Further: nearly all actives have a fitted effect of over 45% in size. In a few lines: (§6)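 Cytotoxicity was tracked as dead-cell DNA fluorescence in HepG2 cells treated with test compounds at 37 C; each time-point value comes from one kinetic series spanning 0, 8, 16, 24, 32 and 40 h.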
Experiment [15] is described as follows: A CellTox Green Cytotoxicity Assay to monitor cytotoxicity in HepG2 cells - 40 hour (AID 1224879). Further: nearly all actives have a fitted effect of over 40% in size. Further: potency means the concentration at half of the fitted maximal effect. In a few lines:
as §6

A short description of experiment [16]: qHTS RealTime-Glo MT Cell Viability Assay in HEK293 cells - 0 hour (AID 1224880). Further: nearly all actives have a fitted effect of over 45% in size. Further: potency means the concentration at half of the fitted maximal effect. In a few lines:
as §5

Experiment [17] is described as follows: A CellTox Green Cytotoxicity Assay to monitor cytotoxicity in HEK293 cells - 24 hour (AID 1224875). Further: series mostly up to about 77 µM; nearly all actives have a fitted effect of over 45% in size. The method, boiled down:
as §3

Experiment [18] in a line: A CellTox Green Cytotoxicity Assay to monitor cytotoxicity in HepG2 cells - 16 hour (AID 1224876). Further: nearly all actives have a fitted effect of over 45% in size. In a few lines: as §6

The structures appear in SMILES notation. Unmarked numbers belong to inactive results. Records with an inconclusive call do not appear. The source made the active and inactive calls. Unless noted, the call rests on the fitted dose curve; in most records, active means well fitted curve in the direction sought with a large enough effect in the repeat runs; inconclusive means weak or mixed curves; inactive means no such curve, though single readings can be large; an effect the other way counts as inactive or inconclusive.
On the % scale 0 is the no-effect control and ±100 the full control effect.

On to `CCCCCCCCCCCCCCC1CO1` (stereo not drawn), for which the Potency result in experiment [1], in [2], in [4], in experiment [5], in experiment [6] and in experiment [7] was “inactive” throughout. The Potency result in experiment [8], in experiment [9], in experiment [10], in [11], in experiment [13] and in experiment [14] was “inactive” throughout. Also, the Potency entry in [15] and in [16] was “inactive” in each case. Also, the result in experiment [3] was inactive. In addition, the max response in [12] is 0.82%.

For the compound `CC(=O)O[C@H]1C[C@@H]2CC[C@@H]3[C@H](CC[C@@]4(C)[C@H]3C[C@H]([N+]3(C)CCCCC3)[C@@H]4OC(C)=O)[C@@]2(C)C[C@@H]1N1CCCCC1`, the Potency entry in experiment [1], in experiment [2], in [4], in experiment [5], in experiment [6] and in experiment [7] was “inactive” each time. In addition, the Potency entry in experiment [8], in experiment [9], in [10], in experiment [17], in [18] and in experiment [13] was “inactive” throughout. Besides, the Potency entry in [14], in experiment [15] and in experiment [16] was “inactive” throughout. For the same compound, the outcome in experiment [3] was inactive. Further, the max response in experiment [12] was 3.64%.

Consider `COCCCCCCCCOCCC[Si](C)(O[Si](C)(C)C)O[Si](C)(C)C`, for which the Potency entry in experiment [1], in experiment [2], in [5], in experiment [7], in [8] and in [17] was “inactive” in each case. In addition, the Potency result in experiment [18], in experiment [13], in experiment [14] and in experiment [16] was “inactive” throughout. The compound was classed as inactive in experiment [3]. For the same compound, the Potency in [6] was 3.89 µM (active); in experiment [12] it was 2.75 µM (active); in experiment [15], 21.9 µM (active).

For `CC(Cc1cccc(C(F)(F)F)c1)NCCOC(=O)c1ccccc1` (stereo not drawn), the Potency entry in experiment [1], in experiment [2], in [5], in experiment [7], in experiment [8] and in experiment [11] was “inactive” each time. Besides, the Potency entry in experiment [17], in experiment [13] and in experiment [16] was “inactive” in each case. For the same compound, in [3], the outcome was inactive. Also, in experiment [9], the Potency is 21.3 µM (active).

Regarding `CCCCCCCCCC(=O)OCC`, the Potency entry in experiment [1], in experiment [2], in experiment [4], in experiment [5], in experiment [6] and in experiment [7] was “inactive” throughout. Also, the Potency result in experiment [9], in experiment [10], in experiment [18], in experiment [13], in experiment [14] and in experiment [15] was “inactive” throughout. In addition, the Potency result in [16] was “inactive”. Also, the compound was classed as inactive in experiment [3]. In experiment [12], the max response is -6.56%.

Take `COc1ccccc1OC(=O)Oc1ccccc1OC`: the Potency result in [1], in experiment [2], in experiment [4], in [5], in [6] and in experiment [7] was “inactive” in each case. Besides, the Potency result in experiment [8], in experiment [9], in experiment [10], in experiment [17], in experiment [18] and in experiment [13] was “inactive” in each case. The Potency entry in experiment [14], in [15] and in [16] was “inactive” throughout. Besides, the compound was called inactive in [3]. The max response in [12] is 1.1%.

For `C[C@@H](C1=C(CCN(C)C)Cc2ccccc21)c1ccccn1`, the Potency entry in experiment [1], in experiment [2], in [4], in [5], in [6] and in experiment [7] was “inactive” each time. Further, the Potency result in experiment [8], in experiment [9], in [10], in [11], in [17] and in experiment [13] was “inactive” each time. The Potency result in experiment [14] and in experiment [16] was “inactive” in each case. The compound was classed as inactive in experiment [3]. Further, the max response in [12] is -16.8%.

As to `CCCCOCCOCCOCCOCCO`, the Potency entry in experiment [1], in [2], in experiment [4], in [5], in experiment [6] and in experiment [7] was “inactive” in each case. Also, the Potency result in [8], in [9], in [10], in [11], in experiment [17] and in experiment [13] was “inactive” in each case. The Potency entry in [14] and in [15] was “inactive” each time. Also, the compound was classed as inactive in experiment [3]. For the same compound, the max response in [12] was -11.7%.

On to `CCOC(=O)C1=C(C)NC(C)=C(C(=O)OC)C1c1cccc([N+](=O)[O-])c1` (stereo not drawn), for which the Potency result in experiment [1], in experiment [2], in experiment [4], in [7], in experiment [9] and in experiment [17] was “inactive” in each case. Further, the Potency result in experiment [18], in [14] and in experiment [15] was “inactive” throughout. Also, the call in [3] was inactive. In addition, in experiment [16], the Potency was 5.35 µM (active).
